Laboratory results from PubChem BioAssay.
Activity calls are given as the source filed them.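 How the source made its calls: active means thallium flux through the channel raised or lowered by more than 3 SD from vehicle-only wells, actives on both sides; inactive means the rest.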

Tests used:
Assay in all cases: modulators of BK channel variants, profiling panel, selectivity assay, cell-based, U2OS BacMam, thallium flux, beta subunits (AID 1259406);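 further: initial slope of Thallos dye fluorescence rise after thallium is added; log ratio against the mean of 0.3% DMSO vehicle wells on the same plate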
[1] = tested on: F380Y; settings: at 30 µM
[2] = tested on: F380Y/beta1; settings: at 30 µM
[3] = tested on: F380Y/beta2Delta; settings: at 30 µM
[4] = tested on: F380Y/beta4; settings: at 30 µM
[5] = molecular target: Calcium-activated potassium channel subunit alpha-1 (Homo sapiens) + Leucine-rich repeat-containing protein 26 (Homo sapiens) (UniProt Q12791+Q2I0M4); settings: F380Y/Slo1WT/gamma1, at 30 µM
[6] = tested on: R275C; settings: at 30 µM
[7] = tested on: R275C/beta1; settings: at 30 µM
[8] = tested on: R275C/beta2Delta; settings: at 30 µM
[9] = tested on: R275C/beta4; settings: at 30 µM
[10] = tested on: R275C/Slo1WT/beta2; settings: at 30 µM

Measured: log fold change Tl+ flux

Sequence of Calcium-activated potassium channel subunit alpha-1 (Homo sapiens) + Leucine-rich repeat-containing protein 26 (Homo sapiens) (Q2I0M4 whole entry, looked up, one chain of several): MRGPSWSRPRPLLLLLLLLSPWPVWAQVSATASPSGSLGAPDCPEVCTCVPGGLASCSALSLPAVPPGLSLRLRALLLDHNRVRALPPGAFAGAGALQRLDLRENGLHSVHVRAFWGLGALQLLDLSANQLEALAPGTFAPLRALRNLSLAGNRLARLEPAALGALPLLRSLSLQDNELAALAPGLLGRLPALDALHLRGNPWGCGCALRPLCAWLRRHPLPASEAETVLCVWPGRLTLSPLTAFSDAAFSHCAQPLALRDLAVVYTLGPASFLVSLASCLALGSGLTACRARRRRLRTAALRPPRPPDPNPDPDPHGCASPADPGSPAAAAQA

Cn1c(SCc2ccc(C(F)(F)F)cc2)nnc1C(F)(F)F
inactive: [1] -0.0854 | [2] 0.00114 | [3] -0.0293 | [4] 0.0223 | [5] -0.00125 | [6] -0.0523 | [8] -0.0607 | [10] -0.00318
active: [7] -0.14 | [9] -0.153

C1=CC=CC(C2C=CC=CC=C2)C=C1
inactive: [1] 0.0519 | [2] 0.0343 | [3] -0.0453 | [4] 0.0315 | [5] -0.0568 | [6] -0.00176 | [7] -0.00852 | [8] -0.000831 | [9] 0.0377 | [10] -0.0164

Cc1ccc(C(C)NC(=O)c2ccc(Cl)c(Cl)c2)c(C)c1 (stereo not given)
inactive: [1] -0.0383 | [2] -0.0447 | [3] -0.0218 | [4] -5.9e-05 | [6] -0.0401 | [7] 0.0121 | [8] -0.00757 | [9] 0.00443 | [10] -0.0265
active: [5] -0.119

O=S(=O)(Nc1cc(Cl)c(-n2cccc2)cc1Oc1ccc(Cl)cc1)c1ccc(Cl)cc1
inactive: [1] 0.0117 | [2] -0.0223 | [3] 0.00907 | [4] -0.0612 | [5] -0.0472 | [6] 0.0112 | [7] -0.0614 | [8] -0.0256 | [9] 0.0232 | [10] -0.0536

COc1ccc(CCNC(=O)c2ccccc2NC(=O)c2ccccc2C)cc1OC
inactive: [1] -0.0118 | [2] -0.0452 | [3] -0.0544
active: [4] -0.615 | [5] -0.381 | [6] -1.01 | [7] -0.839 | [8] -0.31 | [9] -0.582 | [10] -0.267

CN1c2ccsc2C(=O)C(=NNc2cccc(C(F)(F)F)c2)S1(=O)=O
inactive: [1] -0.0122 | [2] 0.00552 | [3] 0.00348 | [4] 0.0228 | [5] -0.0208 | [6] -0.00855 | [7] 0.0113 | [8] 0.00493 | [9] -0.00494 | [10] -0.0248

O=C(O)c1nnn(-c2ccccc2Oc2ccc(Cl)cc2Cl)c1-c1ccccc1
active: [2] 0.343 | [3] 0.17 | [4] 0.243 | [5] 0.127 | [7] 0.297 | [8] 0.113 | [9] 0.287
inactive: [1] 0.0736 | [6] -0.021 | [10] 0.0348

CCCCCCCCCCCCSC(=S)Nc1ccc(Br)c(C)c1
inactive: [1] -0.0409 | [2] -0.00527 | [3] -0.0326 | [4] -0.000986 | [5] -0.031 | [6] 0.0399 | [7] 0.0206 | [8] -0.028 | [9] 0.0416 | [10] 0.0211

FC(F)(F)c1cc(-c2noc(-c3ccc4c(c3)CCO4)n2)cc(C(F)(F)F)c1
inactive: [5] 0.0774 | [6] 0.0291 | [10] -0.0138
active: [1] 0.118 | [2] 0.292 | [3] 0.24 | [4] 0.269 | [7] 0.191 | [8] 0.182 | [9] 0.0808

Cc1ccc(C(=O)Cn2cc([N+](=O)[O-])nc2C)cc1
inactive: [1] -0.00237 | [2] -0.0164 | [3] 0.0463 | [4] -0.00425 | [5] -0.043 | [6] 0.00593 | [7] 0.0164 | [8] -0.0174 | [9] 0.0383 | [10] 0.0674

Cc1nnc(-c2ccccn2)[nH]c1=O
inactive: [1] -0.0188 | [2] -0.0365 | [3] -0.0191 | [4] -0.0613 | [5] 0.0158 | [6] 0.0139 | [7] -0.0558 | [8] 0.00421 | [9] -0.00382 | [10] 0.0227

FC(F)(F)c1cc(C=Cc2noc(-c3ccc(CN4CCCC4)cc3)n2)cc(C(F)(F)F)c1
inactive: [1] -0.0963 | [2] 0.0303 | [3] -0.0239 | [4] -0.0108 | [5] 0.0236 | [6] -0.0044 | [7] 0.00631 | [8] -0.0502 | [9] -0.00136 | [10] -0.00667

Cc1c(C(=O)CSc2n[nH]c(=O)n2C(C)c2ccccc2)sc2ccc(Cl)cc12 (stereo not given)
inactive: [1] 0.0243 | [2] 0.0267 | [3] 0.0136 | [4] -0.00607 | [5] 0.0185 | [6] 0.0226 | [7] 0.0417 | [8] 0.0219 | [9] 0.0303 | [10] -0.0119

O=C(O)c1cccc(CSc2cccs2)c1
inactive: [1] 0.0692 | [2] 0.0279 | [3] 0.0398 | [4] 0.000664 | [5] 0.0207 | [6] 0.0115 | [7] 0.0346 | [8] 0.018 | [9] 0.0269 | [10] 0.0372

O=C(Nc1ccc(Cl)cc1)c1cnccc1C(F)(F)F
inactive: [1] 0.0622 | [2] 0.0187 | [3] 0.066 | [4] 0.0347 | [5] -0.0423 | [6] 0.0193 | [7] 0.0288 | [8] -0.00135 | [9] 0.0311 | [10] -0.0457

Cc1cc(C(=O)ON=C(N)c2ccc([N+](=O)[O-])o2)no1
inactive: [1] 0.0152 | [2] 0.0208 | [3] 0.0122 | [4] 0.0216 | [5] 0.00414 | [6] -0.00373 | [7] 0.00585 | [8] -0.00874 | [9] 0.0176 | [10] -0.0342
